# Assay results as given in the supplement of paper PMC12494721.
# Structures can show the parent of a compound that is named as a salt.
# Experiments:
# Settings in all cases: 20 µM; incubation time: 27 h, anaerobic, 37 °C;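 for the amine columns active = adjusted P below 0.05 in both replicates with a change the same way and a mean fold change under 0.8 or over 1.25; inactive = the rest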
# [1] = tested on: Clostridium sporogenes DSM 1664; experiment: growth (OD595) fold change vs plate DMSO controls (fold change (ratio)); higher = more growth
# Procedure, shortened: (§1)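 Absorbance at 595 nm was read after shaking the anaerobic mGAM cultures, which had grown in 96-well plates for 27 h at 37 °C. After blank subtraction and background correction against 20 µM compound solutions in water, a calibration factor of 5 gave OD values. Growth is the fold change against the median of the plate's DMSO controls. Values are the mean of 2 biological replicates, with fold changes above 1.5 set to NA.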
# Escherichia coli IAI1 [2] = experiment: as above
# Procedure, shortened: as §1
# [3] = tested on: Klebsiella aerogenes DSM 30053; experiment: as above
# Procedure, shortened: as §1
# [4] = tested on: Ruminococcus gnavus DSM 108212; experiment: as above
# Procedure, shortened: as §1
# [5] = tested on: Klebsiella aerogenes DSM 30053; experiment: fold change of Histamine concentration vs plate DMSO controls (fold change (ratio)); higher = more amine produced, active = hit call of the paper (significant change in both replicates, either direction)
# Procedure, shortened: (§2)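 Extracts of whole anaerobic mGAM cultures were analysed for amines by LC–triple-quadrupole MS with dynamic MRM and external calibration curves, with drift corrected within batch. Four gut strains were grown at 37 °C for 27 h in 80 µL wells with compounds at 20 µM final, sweeteners at 50 µM final. Each value expresses fold change over plate DMSO controls. The average of 2 biological replicates is shown.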
# [6] = tested on: Clostridium sporogenes DSM 1664; experiment: fold change of Tryptamine concentration vs plate DMSO controls (fold change (ratio)); higher = more amine produced, active = hit call of the paper (significant change in both replicates, either direction)
# Procedure, shortened: as §2
# [7] = tested on: Ruminococcus gnavus DSM 108212; experiment: as above
# Procedure, shortened: as §2
# Escherichia coli IAI1 [8] = experiment: fold change of Putrescine concentration vs plate DMSO controls (fold change (ratio)); higher = more amine produced, active = hit call of the paper (significant change in both replicates, either direction)
# Procedure, shortened: as §2
# [9] = tested on: Klebsiella aerogenes DSM 30053; experiment: as above
# Procedure, shortened: as §2
# Escherichia coli IAI1 [10] = experiment: fold change of Cadaverine concentration vs plate DMSO controls (fold change (ratio)); higher = more amine produced, active = hit call of the paper (significant change in both replicates, either direction)
# Procedure, shortened: as §2
# [11] = tested on: Klebsiella aerogenes DSM 30053; experiment: as above
# Procedure, shortened: as §2
# [12] = tested on: Ruminococcus gnavus DSM 108212; experiment: fold change of 2-Phenylethylamine concentration vs plate DMSO controls (fold change (ratio)); higher = more amine produced, active = hit call of the paper (significant change in both replicates, either direction)
# Procedure, shortened: as §2
Compound,growth [1],growth (Escherichia coli IAI1 [2]),growth [3],growth [4],fold change of Histamine concentration [5],fold change of Tryptamine concentration [6],fold change of Tryptamine concentration [7],fold change of Putrescine concentration (Escherichia coli IAI1 [8]),fold change of Putrescine concentration [9],fold change of Cadaverine concentration (Escherichia coli IAI1 [10]),fold change of Cadaverine concentration [11],fold change of 2-Phenylethylamine concentration [12]
C[C@]12CC[C@H]3[C@@H](CCC4=CC(=O)CC[C@@H]43)[C@@H]1CC[C@@H]2O [Nandrolone],1.11,1.06,1.02,1.01,0.993 (inactive),1.01 (inactive),1.02 (inactive),1.04 (inactive),1 (inactive),1 (inactive),0.999 (inactive),1.03 (inactive)
CC(C)N(C(=O)COc1nnc(C(F)(F)F)s1)c1ccc(F)cc1,0.961,0.973,1.01,0.978,1.02 (inactive),1.01 (inactive),0.886 (inactive),1 (inactive),1 (inactive),1.02 (inactive),0.989 (inactive),0.832 (inactive)
CCCC(Cn1cncn1)c1ccc(Cl)cc1Cl (configuration not stated),0.931,0.973,1.02,0.977,1.02 (inactive),1.01 (inactive),0.984 (inactive),1.02 (inactive),1.02 (inactive),0.965 (inactive),0.997 (inactive),0.953 (inactive)
CC[C@H](C)[C@H]1O[C@]2(C=C[C@@H]1C)C[C@@H]1C[C@@H](C/C=C(\C)[C@@H](O[C@H]3C[C@H](OC)[C@@H](O[C@H]4C[C@H](OC)[C@@H](O)[C@H](C)O4)[C@H](C)O3)[C@@H](C)/C=C/C=C3\CO[C@@H]4[C@H](O)C(C)=C[C@@H](C(=O)O1)[C@]34O)O2.CO[C@H]1C[C@H](O[C@H]2[C@H](C)O[C@@H](O[C@@H]3/C(C)=C/C[C@@H]4C[C@@H](C[C@]5(C=C[C@H](C)[C@@H](C(C)C)O5)O4)OC(=O)[C@@H]4C=C(C)[C@@H](O)[C@H]5OC/C(=C\C=C\[C@@H]3C)[C@]54O)C[C@@H]2OC)O[C@@H](C)[C@@H]1O,1.09,1.01,1.05,1.05,0.985 (inactive),0.855 (inactive),0.906 (inactive),0.989 (inactive),0.99 (inactive),0.968 (inactive),0.996 (inactive),0.885 (inactive)
CC(=NC#N)N(C)Cc1ccc(Cl)nc1,0.969,0.971,0.989,1.13,1.02 (inactive),0.985 (inactive),1.02 (inactive),1.02 (inactive),0.979 (inactive),1.01 (inactive),0.992 (inactive),1.05 (inactive)
N#Cc1nn(-c2c(Cl)cc(C(F)(F)F)cc2Cl)c(N)c1[S+]([O-])C(F)(F)F (configuration not stated),1.16,0.982,0.977,1.02,1.1 (inactive),1.13 (inactive),1.06 (inactive),1.05 (inactive),1.05 (inactive),0.937 (inactive),1.08 (inactive),1.27 (inactive)
C=CC[C@]1(O)CC[C@H]2[C@@H]3CCC4=CC(=O)CCC4=C3C=C[C@@]21C [Altrenogest],0.998,0.987,1.05,0.827,0.926 (inactive),1.02 (inactive),1 (inactive),1.09 (inactive),1.01 (inactive),1.42 (inactive),1.01 (inactive),0.978 (inactive)
N[C@@H]1C[C@H]1c1ccccc1 [Tranylcypromine hydrochloride],1.05,0.992,1.03,1.02,1.1 (inactive),0.972 (inactive),0.964 (inactive),1.01 (inactive),1.03 (inactive),1.03 (inactive),0.995 (inactive),0.928 (inactive)
Oc1ccc(Cc2ccc(O)cc2)cc1 [Bisphenol F],0.945,1.12,0.989,1.03,1.06 (inactive),1.11 (inactive),1.15 (inactive),1.04 (inactive),0.986 (inactive),1.03 (inactive),1.09 (inactive),1.48 (inactive)
CCC1(C2=NCCN2)Cc2ccccc2O1 (configuration not stated) [Efaroxan hydrochloride],1.05,1.05,0.982,1.08,0.992 (inactive),0.939 (inactive),1.03 (inactive),0.97 (inactive),1.01 (inactive),1.06 (inactive),0.997 (inactive),1.01 (inactive)
COc1cc(OC)nc(NC(=O)NS(=O)(=O)c2ncccc2C(=O)N(C)C)n1,1.19,1.03,1.02,1.22,0.96 (inactive),0.975 (inactive),1.01 (inactive),0.924 (inactive),1.03 (inactive),1.01 (inactive),1.01 (inactive),0.998 (inactive)
NCC(O)c1ccc(O)cc1 (configuration not stated) [Octopamine hydrochloride],0.798,1.03,0.986,0.994,1.04 (inactive),1.04 (inactive),0.937 (inactive),1.11 (inactive),1.02 (inactive),1.01 (inactive),1 (inactive),0.875 (inactive)
O=C(O)C(F)(F)C(F)(F)C(F)(F)C(F)(F)C(F)(F)C(F)(F)C(F)(F)C(F)(F)F [PFNA (Perfluorononanoic acid)],1.04,1,1.01,1.05,1.01 (inactive),0.955 (inactive),0.968 (inactive),1.01 (inactive),0.994 (inactive),1.03 (inactive),0.982 (inactive),0.915 (inactive)
C[C@]12CC[C@H](O)C[C@H]1CC[C@@H]1[C@@H]2CC[C@]2(C)[C@@H](C3=CC(=O)OC3)CC[C@]12O [Digitoxigenin],1.02,1.02,0.986,1,1.06 (inactive),1.05 (inactive),1.02 (inactive),1.03 (inactive),1.01 (inactive),1.01 (inactive),0.989 (inactive),1.03 (inactive)
C#C[C@]1(O)CC[C@H]2[C@@H]3CCC4=CC(=O)CC[C@]4(C)[C@H]3CC[C@@]21C [Ethisterone],0.939,1.07,1.01,0.986,1.05 (inactive),1.02 (inactive),1 (inactive),1.03 (inactive),1.04 (inactive),0.988 (inactive),0.997 (inactive),1.04 (inactive)
C[N+]1(C)CCOC(O)(c2ccc(-c3ccc(C4(O)C[N+](C)(C)CCO4)cc3)cc2)C1 (configuration not stated) [Hemicholinium bromide],1.04,0.992,1.2,1.27,0.912 (inactive),1.18 (inactive),1.06 (inactive),1.01 (inactive),0.995 (inactive),0.928 (inactive),1.02 (inactive),1.07 (inactive)
CN(C)[C@@H]1C(=O)C(C(N)=O)=C(O)[C@@]2(O)C(=O)C3=C(O)c4c(O)cccc4[C@@](C)(O)[C@H]3C[C@@H]12 [Tetracycline hydrochloride],0.00861,0.0722,0.0623,0.735,0.0521 (active),0.024 (active),0.799 (inactive),0.291 (inactive),0.481 (inactive),0.148 (active),0.411 (inactive),0.86 (inactive)
Cc1cccc2sc3nncn3c12,0.977,1,0.981,1,0.973 (inactive),0.982 (inactive),0.98 (inactive),0.99 (inactive),0.997 (inactive),1.03 (inactive),0.995 (inactive),0.992 (inactive)
CCC(C)(c1ccc(O)cc1)c1ccc(O)cc1 [Bisphenol B],1.05,1.04,0.977,1.02,1.06 (inactive),1.04 (inactive),0.962 (inactive),0.976 (inactive),0.994 (inactive),1 (inactive),0.98 (inactive),0.974 (inactive)
CC1=NNC(=O)N(/N=C/c2cccnc2)C1,1.04,0.951,0.97,1.03,1.03 (inactive),1.02 (inactive),1.01 (inactive),0.906 (inactive),0.945 (inactive),1.08 (inactive),0.99 (inactive),1.02 (inactive)
CS(=O)(=O)c1cc(C(F)(F)F)ccc1C(=O)c1cnoc1C1CC1,0.937,1.09,1.09,0.964,0.825 (inactive),0.986 (inactive),0.989 (inactive),0.958 (inactive),0.976 (inactive),0.905 (inactive),1.01 (inactive),1 (inactive)
C[N+]12CCC(CC1)C(OC(=O)C(O)(c1ccccc1)c1ccccc1)C2 (configuration not stated) [Clidinium bromide],1.02,1.04,1.07,1,0.975 (inactive),0.952 (inactive),1.03 (inactive),0.957 (inactive),0.981 (inactive),1 (inactive),1 (inactive),1.02 (inactive)
CN(C)C(=O)Oc1cc(OC(=O)N(C)C)cc(C(O)CNC(C)(C)C)c1 (configuration not stated) [Bambuterol hydrochloride],1.09,1.03,1,1.18,1.03 (inactive),1.03 (inactive),1.02 (inactive),0.988 (inactive),1.03 (inactive),1 (inactive),0.995 (inactive),1.02 (inactive)
O=[N+]([O-])/N=C1\NCCN1Cc1ccc(Cl)nc1,1.04,0.975,0.996,0.979,0.986 (inactive),1.01 (inactive),0.989 (inactive),0.964 (inactive),0.998 (inactive),0.98 (inactive),0.998 (inactive),1 (inactive)
O=[N+]([O-])O[C@H]1CO[C@H]2[C@@H]1OC[C@H]2O[N+](=O)[O-] [Isosorbide dinitrate],0.818,1.09,1.08,1.25,0.954 (inactive),1.03 (inactive),1 (inactive),1.06 (inactive),0.97 (inactive),0.94 (inactive),1.02 (inactive),1.06 (inactive)
CCN(CC)N=O [NDEA (N-nitrosodiethylamine)],1.13,1.04,1.09,1.04,0.928 (inactive),1 (inactive),1.01 (inactive),1.01 (inactive),0.999 (inactive),1.03 (inactive),1.01 (inactive),1.01 (inactive)
